Bioassay records: PubChem BioAssay, several laboratories
Most compounds without a hit are left out; they make up all but 0.96% or so of the library.
beta cell repl – induces beta-cell replication in MIN6 cells; MIN6 cells proliferation, ATPlite luminescence, 48 h; cells starved in 0.2% serum; 100% = growth in 10% serum; proliferation, % at 10 µM; 330,000 tested, 0.29% active; AID 2380;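 active = compounds whose signal lies at least 3.5 SD above the mean of all wells on their plate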;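 also: 0% = DMSO-treated cells in low-serum medium and 100% = 10% serum control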
DAGLB inhibitor – blocks human DAGLB lipase activity; Q8NCG7; HEK293T DAGLB membrane lysate, EnzChek fluorogenic substrate; inhibition, % at 5.17 µM; 340,000 tested, 0.059% active; in the data active = inhibition above about 34%;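 also: 0% = enzyme with vehicle and 100% = wells lacking enzyme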
Target sequence (Q8NCG7 whole entry, looked up): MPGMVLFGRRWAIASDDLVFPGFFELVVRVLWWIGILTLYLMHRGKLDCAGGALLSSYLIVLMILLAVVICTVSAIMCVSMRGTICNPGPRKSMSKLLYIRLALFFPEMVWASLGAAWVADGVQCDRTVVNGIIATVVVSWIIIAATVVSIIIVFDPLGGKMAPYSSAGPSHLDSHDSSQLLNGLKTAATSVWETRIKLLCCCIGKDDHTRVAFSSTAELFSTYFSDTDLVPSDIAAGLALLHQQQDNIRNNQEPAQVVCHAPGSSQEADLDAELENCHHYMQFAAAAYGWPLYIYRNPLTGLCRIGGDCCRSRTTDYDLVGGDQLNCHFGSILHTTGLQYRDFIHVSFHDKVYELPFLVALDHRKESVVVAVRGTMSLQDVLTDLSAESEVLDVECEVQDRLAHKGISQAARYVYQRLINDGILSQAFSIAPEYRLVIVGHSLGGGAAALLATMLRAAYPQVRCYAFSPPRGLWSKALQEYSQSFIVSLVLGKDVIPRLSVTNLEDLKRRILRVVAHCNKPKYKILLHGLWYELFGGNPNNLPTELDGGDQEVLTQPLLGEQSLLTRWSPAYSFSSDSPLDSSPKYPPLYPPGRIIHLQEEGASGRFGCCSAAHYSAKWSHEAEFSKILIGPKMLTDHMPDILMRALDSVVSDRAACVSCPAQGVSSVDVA
Rtt109 Vps75 – inhibitors of Candida albicans Rtt109/Vps75 histone acetyltransferase. Q5AAJ8. purified Rtt109/Vps75, ThioGlo CoA-SH fluorescence, 4 h. inhibition, % at 34.9 µM. 330,000 tested, 0.16% active. AID 540336;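 active = inhibition of at least 50% in every replicate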
V-ATPase pHluor – regulators of yeast V-ATPase proton transport | S. cerevisiae, pHLuorin cytosolic pH fluorescence | 350,000 tested, 0.37% active | response, % at 10 µM; in the data active = response mostly above about 7.3%, no sharp cut-off; inactive = mostly below about 5.4%; also: actives read high
HDAC3 inhib – human HDAC3 inhibition | recombinant HDAC3, fluorogenic peptide/trypsin coupled, fluorescence | inhibition, % at 8.3 µM | 320,000 tested, 0.15% active; in the data active = inhibition above about 26%, passing the limit was not always enough
* hit, by the source's call; i = inactive; ? = inconclusive; . = no result given; + = active, no number.

SMILES | beta cell repl | DAGLB inhibitor | Rtt109 Vps75 | V-ATPase pHluor | HDAC3 inhib
C#CCOCCOCCOCCNc1nc(N2CCN(C(=O)CCCCCCCCCCNC(=O)[C@H](CCCCN)n3cc(CCCC(=O)O)nn3)CC2)nc(N2CCN(C(=O)CCCCCCCCCCNC(=O)[C@H](CCCN=C(N)N)n3cc(C[C@@H](C)CC)nn3)CC2)n1 | -5 | 3 | ? | -3 | 20
CN(c1ccccc1)C1CCCCC1NS(=O)(=O)c1ccc(Cl)cc1 (stereo not given) | -6 | -12 | -3 | 0 | 0
Cn1c(-c2nonc2N)nc2ccccc21 | -2 | 2 | 7 | 0 | -5
O=C1c2ccccc2C(=O)c2c1ccc(C(=O)N1CCCCC1)c2NCCO | 1 | 1 | 2 | 1 | -1
Cc1ccc(S(=O)(=O)c2cc3ccccc3oc2=Nc2ccc3c(c2)OCCO3)cc1 | 0.0* | 0 | -4 | 0 | 0
COc1cc(OC)c(-c2c3cc(O)c(=O)cc-3oc3cc(O)c(O)cc23)cc1OC | -3 | -82 | 18 | -2 | 3
CCN1C=CC(=C2C(=O)c3ccccc3C2=O)C=C1 | -6 | 0 | 80* | 0 | -6
CCOc1cc(/C=C2\N=C(C)OC2=O)cc(Cl)c1OCC(=O)OC | -1 | -2 | -3 | 2 | 48*
CC(=O)NC(CC(=O)NC1CCCc2ccccc21)c1ccccc1 (stereo not given) | -2 | -3 | 57* | -1 | 2
Nc1nc(SCc2ccc(Cl)cc2Cl)nc2nc3c(cc12)CCCC3 | 0 | 7 | 2 | 128* | -3
Cc1sc2nc(CSc3ccccc3)nc(N3CCN(C)CC3)c2c1C | 0 | -3 | 8 | -6 | 2
COc1cc2c(C(=O)N3CCN(c4ccccc4F)CC3)cn(C)c(=O)c2cc1OC | 1 | 0 | -3 | 1 | 44*
CCCCCSc1nc2c(cnn2-c2ccc(F)cc2)c(=O)[nH]1 | 0 | 0 | -3 | 1 | 7
COC(=O)C1=C(C)N(CCc2ccc(OC)c(OC)c2)C(=O)C1 | -2 | 0 | 4 | 31* | 4
CCOC(=O)C(O)(NC(=O)c1cccnc1)C(F)(F)F (stereo not given) | 5 | 1 | 6 | 0 | 42*
Fc1ccc(-n2c(CN3CCCCC3)n[nH]c2=S)cc1 | -1 | 1 | -14 | 14* | 10
CN(C(=O)c1cncc(Br)c1)C1C2CC3CC(C2)CC1C3 (stereo not given) | -3 | -3 | 59* | 0 | 1
N#CC(C#N)=C1C=C2C=C(N3CCCCCC3)CCC2CC1 (stereo not given) | . | i | 0 | 234* | .
COc1cc(C(=O)Nc2ccncc2)cc(OC)c1OC | -1 | 2 | -4 | 1 | 0
Cc1ccc(C(=O)NNC(=O)CNc2cccc(Cl)c2)cc1 | -3 | -1 | -5 | 2 | -1
[N-]=[N+]=NC1c2ccccc2C(=O)N1Cc1ccccc1 (stereo not given) | -2 | -3 | -6 | -4 | 0
COc1ccc(NC(=S)NCc2ccccc2Cl)c(OC)c1 | -4 | -5 | 21 | 21* | -10
Cc1cc(NC(=O)CSc2nnc(C3CC3)n2-c2ccccc2)no1 | 2 | 1 | -2 | 2 | 2
CS(=O)(=O)n1nc(OC(=O)c2cccs2)cc1N | 2 | 1 | -9 | 0 | 93*
Cc1ccc(S(=O)(=O)Nc2ccc(NC(=O)/C=C/C(=O)O)cc2)cc1 | 2 | -2 | -2 | -1 | 4
SMILES | beta cell repl | DAGLB inhibitor | Rtt109 Vps75 | V-ATPase pHluor | HDAC3 inhib
CCCCOCCCNC(=O)CN1C(=O)c2ccccc2C1=O | -1 | 1 | -4 | -2 | -4
Cc1cccc(NC(=O)Cc2ccc(-c3ccccc3)cc2)n1 | -1 | -4 | -1 | 2 | 0
Cc1ccc(S(=O)(=O)N/N=C\C=C\c2ccccc2)cc1 | -2 | -1 | 51* | 6 | 6
COc1ccc(NC(=O)C(=O)NCCC2CCCCN2S(=O)(=O)c2cccs2)cc1 (stereo not given) | -3 | -3 | -3 | -1 | .
CCc1ccc2c(c1)cc(CN(Cc1ccco1)C(C)=O)c1nnnn12 | 11* | -4 | -14 | 7 | -6
COc1cccc(C(=O)n2c(SC)nc3cc4c(cc32)OCCO4)c1 | -2 | -2 | -5 | 3 | 92*
COc1cccc(-c2nn(-c3ccc(C)cc3)cc2C(=O)N2CCc3cc(OC)c(OC)cc3C2)c1 | -6 | -1 | 14 | 1 | 4
Cc1ccc(C2=NN(C(=O)CNCCO)C(c3cccs3)C2)cc1 (stereo not given) | 4 | -3 | 5 | 2 | 3
CCc1ccc(NCCC(=O)c2ccc(Br)cc2)cc1 | -5 | -1 | -1 | 15* | -3
O=c1[nH]c(=S)[nH]c2c1C(c1ccc(Br)cc1)c1c([nH]c(=S)[nH]c1=O)O2 | . | -2 | -4 | 147* | 5
O=S(=O)(N/N=C\C=C\c1ccccc1)c1ccc(Br)cc1 | -2 | -2 | 0 | 1 | 4
Cc1c(N=C2C(=O)Nc3ccccc32)c(=O)n(-c2ccccc2)n1C | -4 | 0 | 20 | 9.3* | 1
Cc1cc(S(=O)(=O)N2CCN(c3ccccn3)CC2)c(C)cc1Cl | -1 | -4 | 19 | -1 | 7
CCCCN1C(=O)C(=O)N(CC(=O)N2CCN(c3ccccc3)CC2)C1=O | 2 | 1 | -7 | -1 | 0
C#CCOCCOCCOCCNc1nc(N2CCN(C(=O)C([C@@H](C)O)n3cc([C@@H](N)CCCCN)nn3)CC2)nc(N2CCN(C(=O)C([C@@H](C)O)n3cc([C@@H](N)CCCCN)nn3)CC2)n1 (stereo not given in full) | -3 | 1 | 73* | 0 | -1
Nc1nc(NCc2ccco2)nc(N2CCCC2)c1[N+](=O)[O-] | 0 | 1 | 3 | 2 | 3
CCOc1nc(N2CCCCC2)nc(-n2cc(-c3ccccc3)nn2)n1 | -3 | -2 | -11 | 1 | 2
CC(C)C(=O)Nc1nnc(CCN2CCCCC2)s1 | -3 | -1 | 52* | -2 | 1
Cc1nc2n(n1)C(O)c1cc([N+](=O)[O-])ccc1S2 (stereo not given) | 0 | . | . | . | -1
O=C(COC(=O)c1ccccc1)NC1CCCC1 | -4 | -1 | -3 | 263* | 3
CC(C)(C)NC(=O)CSc1nc2[nH]ncc2c(=O)[nH]1 | -2 | 1 | -7 | 3 | 0
COc1ccc(NC(=O)c2cccs2)cc1 | -1 | 0 | -3 | 21* | 1
O=C(NCCNC(=O)c1cc(OCC(F)(F)F)ccc1OCC(F)(F)F)Nc1cccc(C(F)(F)F)c1 | -6 | -4 | 0 | 1 | 36*
COc1ccc(C)cc1N(CC(=O)NC1CCCC1)C(=O)Cn1nnc(-c2ccc(C)o2)n1 | 0 | -3 | 6 | 1 | .
NC(=O)[C@H]1CC2(CC(c3cccc(NC(=O)[C@H]4CCC(=O)N4)c3)=NO2)CN1C(=O)c1cc([N+](=O)[O-])cc([N+](=O)[O-])c1 (stereo not given in full) | -1 | 4 | 8 | 0 | 39*
O=C(C[n+]1cc(-c2ccc(Cl)cc2)n2c1CCC2)N1c2ccccc2Sc2ccccc21 | -6 | 4 | 17 | 2 | 3
COc1cc(S(=O)(=O)Nc2cccc(C)c2)ccc1N=Cc1c(C)[nH]n(-c2ccccc2)c1=O | 0 | . | . | . | 13
CCCCN(CCCC)Cc1ccc(C(=O)NN)o1 | 1 | -1 | 9 | -1 | -10
Cc1ccccc1C(=O)NC(NC(=S)Nc1ccc(S(N)(=O)=O)cc1)C(Cl)(Cl)Cl (stereo not given) | 0 | -2 | 58* | 4 | 2
